Common to all, as to test: NCI-60 one-dose screen, 48 h (100 = growth as untreated, 0 = no growth, -100 = all killed)
Common to all, as to conditions: 10 µM

Test [1] has as its system NCI-H23 lung.
The subject of test [2] is NCI-H226 lung.
In test [3] the test system is NCI-H322M lung.
Test [4] concerns HOP-62 NSCLC.
For test [5], the system named is NCI-H460 lung.
Test [6] relates to NCI-H522 lung.
Test [7] relates to A549/ATCC NSCLC.
Test [8] concerns 786-0 renal.
The test system of test [9] is COLO 205 colon.
The subject of test [10] is DU-145 prostate.
Test [11] deals with K-562 leukemia.
The test system of test [12] is MALME-3M melanoma.
Test [13] concerns MDA-MB-231 breast.
Test [14] has as its system RXF 393 renal.
In test [15] the test system is SF-268 CNS.
The test system of test [16] is SF-295 CNS.
Test [17] has as its system SF-539 CNS.
In test [18] the test system is UACC-257 melanoma.
The subject of test [19] is M14 melanoma.
In test [20] the test system is HCT-15 colon.

SMILES strings stand for the structures. The panel holds about 83,000 compounds, 20% with a hit somewhere; the sample as a whole holds those more often.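 Compound tested at a single concentration for 48 hours in 96-well plates; a percent growth value below 10 was scored as active.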 A number with no mark means an inactive call. The source made the active and inactive calls.

As to `OCC1OC(n2cnc3c(N/N=C\c4ccccn4)ncnc32)C(O)C1O` (stereo not given), the growth in test [1] is 27.1%; in test [2], 11.3%; in test [3], 7.28% (active); in [4], 10%; in [5], 1.62% (active); in test [6], 38.7%. Moreover, the growth in test [7] is 24.6%; in [8] it was 16.2%; in test [9], 22.7%; in test [10], 17.7%; in test [11] it was 17.6%; in [12] it was -14.6% (active). Further, the growth in test [13] was 42.5%; in test [14] it was 33.4%; in test [15] it was 21.5%; in [16] it was -1.12% (active); in [17], 9.72% (active); in test [18], 38%. For the same compound, the growth in test [19] was 8.81% (active); in test [20] it was 25.8%.

With `O=C1ON=[N+](c2ccc(Cc3ccc([N+]4=NOC(=O)C4CN4CCOCC4)cc3)cc2)C1CN1CCOCC1` (stereo not given), the growth was 62.1% in test [1]; 85.5% in test [2]; 82.5% in test [3]; 77% in test [4]; 82.9% in test [5]; 37% in test [6]. Further, the growth was 69.1% in test [7]; 74% in [8]; 99.9% in [9]; 101% in test [10]; 26.4% in test [11]; 65.6% in test [12]. Besides, the growth was 60.5% in [13]; 72.2% in test [14]; 78.3% in [15]; 44.1% in test [16]; 77.5% in [17]; 75.1% in test [18]. For the same compound, the growth was 69.5% in test [19] and 78.6% in [20].

`CC(C)C[C@H](NC(=O)[C@H](Cc1cccc2ccccc12)NS(=O)(=O)c1cccc2cccnc12)B(O)O`: the growth is -52.9% (active) in test [1]; -66.6% (active) in test [2]; -9.95% (active) in [3]; -72.3% (active) in test [4]; -53.2% (active) in [5]; -56.4% (active) in test [6]. In addition, the growth in test [7] is 5.39% (active); in test [8] it was -19.4% (active); in [9] it was -36.5% (active); in test [10], -20.7% (active); in test [11], -17.7% (active); in test [12], -76.9% (active). For the same compound, the growth was -4.94% (active) in [13]; 15.9% in test [14]; 0.092% (active) in [15]; -70.5% (active) in [16]; -34.1% (active) in test [17]; 15.4% in [18]. Further, the figures for the growth in test [19] and in test [20] were -47.4% (active) and -65.8% (active), respectively.

Regarding `ClCC#CCSc1ncnc2c1ncn2CC#CCCl`, the growth is -6.61% (active) in [1]; -13.6% (active) in test [2]; 15.3% in test [3]; -58.4% (active) in test [4]; 1.04% (active) in test [5]; -56% (active) in test [6]. Besides, the growth in test [7] was 46.5%; in test [8] it was 13.3%; in test [9], 54.4%; in test [10], -20.9% (active); in test [11], 17.5%; in test [12], -46.3% (active). Also, the growth was 20.2% in [13]; -65.9% (active) in test [14]; -22.4% (active) in test [15]; 8.11% (active) in test [16]; 26% in test [17]; 55% in test [18]. Moreover, the results for the growth in test [19] and in test [20] were 2.78% (active) and 30.1%, respectively.

With `Nc1ncn(C2OC(CO)C(O)C2O)c(=O)n1` (stereo not given), the growth in test [1] is 30.3%; in test [2], 29%; in [3] it was -0.0643% (active); in test [4], -23% (active); in test [5] it was -1.43% (active); in [6], -12.7% (active). The growth in test [7] was 20.7%; in test [8] it was 12.2%; in [9], 2.62% (active); in test [10] it was -9.86% (active); in test [11], -24% (active); in test [12], 15.1%. For the same compound, the growth is 0.46% (active) in [13]; 10.6% in [14]; 23.9% in [15]; 15.4% in [16]; -24.4% (active) in test [17]; 14.8% in [18]. Besides, the growth in test [19] is 1.16% (active); in [20], -15.3% (active).

For `CCCCOc1ccc(NC(=O)Nc2nnc(C)s2)cc1`, the growth in test [1] was 96.8%; in [2] it was 101%; in test [3] it was 103%; in test [4], 102%; in [5], 102%; in test [6], -36.8% (active). Moreover, the growth was 41.4% in test [7]; 93.5% in test [8]; 120% in test [9]; 120% in test [10]; 83.8% in [11]; 118% in test [12]. The growth in test [13] is 90.7%; in [14], 110%; in test [15] it was 109%; in [16], 87.4%; in [17], 95.3%; in test [18] it was 22.5%. Besides, the results for the growth in test [19] and in test [20] were 91.4% and 99.5%, respectively.

Take `COc1cc(Cl)cc(-c2nn(-c3cccc(NC(=O)Nc4ccc(Cl)c(Cl)c4)c3)cc2-c2ccncc2)c1`: the growth in [1] was 5.72% (active); in [2] it was 7.27% (active); in [3], 32.3%; in [4], 15.7%; in test [5], 3.1% (active); in [6] it was -19% (active). The growth is 11.4% in test [7]; 19.6% in [8]; -70.3% (active) in [9]; 12.1% in [10]; 10% in test [11]; -19.8% (active) in test [12]. Moreover, the growth was -21% (active) in [13]; 4.46% (active) in test [14]; 25.3% in test [15]; -2.42% (active) in [16]; 20.9% in test [17]; -11.5% (active) in test [18]. The values for the growth in [19] and in [20] were 18.7% and 13.9%, respectively.

Turning to `O=C1/C(=C\c2ccc(F)cc2)CN(C(=O)c2ccccc2F)C/C1=C\c1ccc(F)cc1`, the growth in [1] is 16.4%; in test [2] it was -32.9% (active); in test [3], 77.6%; in test [4], -15.5% (active); in [5], 17.8%; in [6], -69.5% (active). The growth in [7] was 12.9%; in test [8], -51% (active); in test [9] it was -42.9% (active); in test [10] it was -10.4% (active); in test [11], -0.921% (active); in test [12] it was -55.2% (active). The growth was -38.7% (active) in test [13]; -83.2% (active) in [14]; 0.452% (active) in test [15]; -30.7% (active) in [16]; 0.221% (active) in test [17]; -28.2% (active) in test [18]. In addition, the results for the growth in test [19] and in test [20] were -48.4% (active) and -16.3% (active), respectively.

Values taken from PubChem BioAssay (NCI).
